Data on seven compounds can be found in PubChem BioAssay (Tox21).

The structures appear in SMILES notation. Several values for one entry are separate records, joined by “and”; a condition that tells them apart may be missing. Equal values may be shown once. Inconclusive results are not listed. Where a structure was tested more than once in an assay, its records may differ in their call. Activity calls are given as the source filed them. Unless noted, calls follow the shape of the dose curve; as a rule, active = well fitted curve in the direction sought with a large enough effect in the repeat runs; inconclusive = weak or mixed curves; inactive = no such curve, though single readings can be large; an effect the other way counts as inactive or inconclusive.

A short description of assay [1]: qHTS assay for small molecules that induce genotoxicity in human embryonic kidney cells expressing luciferase-tagged ATAD5 (AID 651632). Also: nearly all actives have a fitted effect of over 15% in size. In outline: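 HEK293T cells carrying a luciferase reporter tagged to ATAD5 were exposed to compound or DMSO vehicle for 16 hr at 37C, 5% CO2. Amplite was added, and after 30 min at room temperature luciferase activity was read as a marker of ATAD5 induction.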
(In general: In qHTS, concentration-response curves come from the screen itself.)

A short description of assay [2]: qHTS assay for small molecule agonists of the p53 signaling pathway - cell viability (AID 651633; calls by dose curve; also: nearly all actives have a fitted effect of over 30% in size; also: potency is read from the fitted curve at half-maximal effect). In outline:
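Viability counter-read: CellTiter-Glo luminescence (30 min, room temperature) in the same p53RE-bla plates. These plates had been exposed to compounds for 16 h at 37 C.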

Assay [3] can be described thus: qHTS assay for small molecules that induce genotoxicity in human embryonic kidney cells expressing luciferase-tagged ATAD5 - cell viability (AID 651634; calls by dose curve; also: nearly all actives have a fitted effect of over 25% in size; also: potency is read from the fitted curve at half-maximal effect). In outline:
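HEK293T cells expressing luciferase-tagged ATAD5 were exposed to compound or DMSO for 15.5 hr at 37C, 5% CO2. Viability was then read as live-cell protease activity by CellTiter-Fluor fluorescence after 30 min at 37C.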

Assay [4] in a line: qHTS assay for small molecule disruptors of the mitochondrial membrane potential (AID 720635). Also: potency is read from the fitted curve at half-maximal effect. In short, it runs like this:
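Mitochondrial membrane potential tracked with Mito-MPS dye, red aggregates (ex 540/em 590 nm) against green monomers (ex 490/em 535 nm). Compound treatment 1 hr at 37C, dye 30 min in HepG2.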

Assay [5] can be described thus: qHTS assay to test for compound auto fluorescence at 590 nm (red) in HepG2 cells (AID 720674). In outline:
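We screened compounds on adherent HepG2 cells, incubating them for an hour at 37 C in 5% CO2 before reading emission at 590 nm under 540 nm excitation; values reflect equivalence to Rose Bengal sodium fluorescence.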

Assay [6] is described as follows: qHTS assay to test for compound auto fluorescence at 535 nm (green) in HepG2 cells (AID 720675).
The nature of assay [7]: qHTS assay to test for compound auto fluorescence at 460 nm (blue) in HEK293 cells (AID 720678). In short, it runs like this:
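Blue read-out at excitation 405 nm and emission 460 nm follows overnight compound exposure of HEK293 cells at 37C in 5% CO2. Activity is given as auto fluorescence equivalency to triamterene.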

Assay [8] is described as follows: qHTS assay to test for compound auto fluorescence at 590 nm (red) in HEK293 cells (AID 720679). In short, it runs like this:
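Red channel, Ex/Em 540/590nm; signal expressed as equivalency to Rose Bengal sodium. HEK293, 2,000 cells/well, 10% dialyzed FBS; 23 nL compound pinned after 4-5 hr attachment; overnight 37C/5% CO2 before reading.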

Assay [9] can be described thus: qHTS assay to test for compound auto fluorescence at 535 nm (green) in HEK293 cells (AID 720680).
Assay [10] is described as follows: qHTS assay to test for compound auto fluorescence at 460 nm (blue) in HEK293 cell free culture (AID 720681). In outline:
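Blue fluorescence (Ex 405/Em 460 nm, triamterene-equivalent) was read immediately after pin transfer of compound or DMSO into medium (DMEM, 10% FBS) without cells.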

Assay [11] is described as follows: qHTS assay to test for compound auto fluorescence at 590 nm (red) in HEK293 cell free culture (AID 720683). In outline: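 Red-channel autofluorescence of compounds in culture medium (DMEM, 10% FBS), no cells, measured at 540/590 nm. Rose Bengal sodium is the reference fluorophore for equivalence.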
A short description of assay [12]: qHTS assay to test for compound auto fluorescence at 590 nm (red) in HepG2 cell free culture (AID 720684). In outline: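 Steps: dispense MEM/10% FBS medium, no cells; pin compound or DMSO vehicle; read red channel, Ex/Em 540/590 nm. Output given as Rose Bengal sodium equivalents.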
The nature of assay [13]: qHTS assay to test for compound auto fluorescence at 460 nm (blue) in HepG2 cell free culture (AID 720685). In short, it runs like this: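 Compound (23 nL) or DMSO pinned into cell-free MEM with 10% FBS; blue fluorescence read at 405/460 nm excitation/emission, expressed as auto-fluorescence equivalency to triamterene.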
Assay [14] in a line: qHTS assay to test for compound auto fluorescence at 535 nm (green) in HepG2 cell free culture (AID 720686).
A short description of assay [15]: qHTS assay to test for compound auto fluorescence at 460 nm (blue) in HepG2 cells (AID 720687). In short, it runs like this: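 Blue-channel autofluorescence (Ex/Em 405/460 nm, triamterene-equivalent) was measured after 1 hr compound exposure at 37 C, 5% CO2. Cells were HepG2, plated overnight at 37 C in MEM plus 10% FBS.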
Assay [16] is described as follows: qHTS assay for small molecule disruptors of the mitochondrial membrane potential - cell viability (AID 720634; calls by dose curve; also: nearly all actives have a fitted effect of over 20% in size; also: potency is read from the fitted curve at half-maximal effect). In short, it runs like this: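 HepG2 cells seeded overnight at 37 C, then exposed to compound or DMSO for 1 hr at 37 C, 5% CO2. m-MPI dye added, then CellTiter-Glo for 30 min at room temperature; viability read as ATP luminescence.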
Assay [17] in a line: qHTS assay to test for compound auto fluorescence at 535 nm (green) in HEK293 cell free culture (AID 720682). In short, it runs like this:
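Read-out: 485/535 nm fluorescence intensity, calibrated against fluorescein. Medium only (DMEM + 10% FBS, no cells); test compound or DMSO vehicle added by pintool before plate reading.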

Assay [18] deals with Glucocorticoid receptor (Homo sapiens) (UniProt P04150). The experiment in a line: qHTS assay to identify small molecule agonists of the glucocorticoid receptor (GR) signaling pathway (AID 720691; active = well fitted activation curve with a large enough effect in the signal ratio in the repeat runs, not every such curve was filed as active; the % refers to the signal ratio). Particulars: GR-bla HeLa, beta-lactamase reporter ratio, 18 h; activation: at 62.4 µM (top of the series). In short, it runs like this: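 GR-bla HeLa cells (beta-lactamase reporter under glucocorticoid response element) were plated 4 h at 37 C/5% CO2, given compounds in DMSO, and incubated 18 h at 37 C. LiveBLAzer B/G FRET substrate was added for 2 h at room temperature, then fluorescence intensity read.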

Assay [19] shares this target. The experiment in a line: qHTS assay to identify small molecule antagonists of the glucocorticoid receptor (GR) signaling pathway (AID 720692; active = well fitted inhibition curve with a large enough effect in the signal ratio in the repeat runs, not every such curve was filed as active; the % refers to the signal ratio). In outline:
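GR-bla HeLa cells (beta-lactamase reporter under glucocorticoid response element) were pre-plated 4 h at 37 C, treated with compounds plus 5 nM dexamethasone (final) for 18 h, then read by LiveBLAzer B/G FRET fluorescence after 2 h.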

Chain of Glucocorticoid receptor (Homo sapiens) (P04150 whole entry, looked up): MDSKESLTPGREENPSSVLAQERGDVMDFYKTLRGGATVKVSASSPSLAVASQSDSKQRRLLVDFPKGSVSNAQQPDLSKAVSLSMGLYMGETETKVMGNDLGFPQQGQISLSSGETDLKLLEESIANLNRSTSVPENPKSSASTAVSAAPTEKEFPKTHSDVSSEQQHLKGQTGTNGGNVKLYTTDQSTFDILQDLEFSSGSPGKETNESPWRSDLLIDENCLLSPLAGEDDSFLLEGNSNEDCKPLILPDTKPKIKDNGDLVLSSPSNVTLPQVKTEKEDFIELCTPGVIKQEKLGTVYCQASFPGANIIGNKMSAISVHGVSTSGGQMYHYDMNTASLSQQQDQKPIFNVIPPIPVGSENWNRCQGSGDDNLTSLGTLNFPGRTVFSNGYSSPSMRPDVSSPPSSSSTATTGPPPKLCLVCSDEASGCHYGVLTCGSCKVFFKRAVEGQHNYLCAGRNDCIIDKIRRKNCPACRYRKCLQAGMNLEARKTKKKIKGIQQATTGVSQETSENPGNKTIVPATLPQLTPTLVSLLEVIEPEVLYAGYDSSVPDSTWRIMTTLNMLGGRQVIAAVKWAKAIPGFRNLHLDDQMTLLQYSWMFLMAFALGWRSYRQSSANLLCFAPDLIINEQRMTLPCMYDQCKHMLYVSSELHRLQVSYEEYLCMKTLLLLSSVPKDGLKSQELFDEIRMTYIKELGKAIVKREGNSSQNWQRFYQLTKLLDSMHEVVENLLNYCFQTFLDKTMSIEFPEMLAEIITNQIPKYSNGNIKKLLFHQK

Turning to `OCc1c[nH]c2ccccc12`, the Potency result in assay [1], in assay [2], in assay [3], in assay [5], in assay [6] and in assay [7] was “inactive” in each case. The Potency entry in assay [8], in assay [10], in [11], in assay [12], in [13] and in [14] was “inactive” each time. In addition, the Potency entry in assay [15] was “inactive”. For the same compound, the Potency in assay [4] was 24.3 µM (active). Moreover, in [9], the call was inactive.
Regarding `O=C(c1ccc(F)cc1)C1CCN(CCn2c(=O)[nH]c3ccccc3c2=O)CC1`, the Potency entry in assay [1], in assay [2], in [3], in assay [16], in assay [5] and in assay [6] was “inactive” in each case. The Potency result in assay [7], in [8], in assay [10], in assay [11], in assay [12] and in [13] was “inactive” in each case. The Potency result in [14], in assay [15] and in [18] was “inactive” throughout. Moreover, the result in [9] and in assay [17] was inactive.
Consider `CC(C)(C)C(=O)OCOC(=O)C1N2C(=O)CC2S(=O)(=O)C1(C)C` (configuration not stated), for which the Potency result in assay [1], in assay [2], in [3], in [5], in assay [6] and in assay [7] was “inactive” throughout. The Potency result in [8], in [11], in [13], in assay [14] and in assay [15] was “inactive” in each case. For the same compound, the compound was classed as inactive in assay [9] and in assay [17].
Regarding `Cc1ccc(O)c(C(C)(C)C)c1`, the Potency entry in [1], in assay [5], in [6], in assay [7], in assay [8] and in assay [10] was “inactive” each time. The Potency result in [11], in assay [12], in assay [13], in assay [14], in assay [15] and in assay [19] was “inactive” throughout. Besides, the Potency in assay [2] is 54.4 µM (active) and inactive; in assay [16] it was 27.3 µM (active) and 54.5 µM (active); in assay [4], 5.44 µM (active) and 27.3 µM (active). Moreover, the outcome in assay [9] and in [17] was inactive.
In the case of `OCCN1CCN(CC/C=C2/c3ccccc3Sc3ccc(C(F)(F)F)cc32)CC1`, the Potency entry in [1], in assay [5], in assay [6], in assay [7], in [8] and in assay [10] was “inactive” each time. The Potency entry in assay [11], in assay [12], in assay [13], in assay [14] and in [15] was “inactive” in each case. Moreover, the Potency in [2] was 29.8 µM (active). The outcome in assay [9] and in assay [17] was inactive.
Take `Fc1ccc([C@@H]2CCNC[C@H]2COc2ccc3c(c2)OCO3)cc1`: the Potency entry in assay [1], in [16], in assay [5], in assay [6], in assay [7] and in assay [8] was “inactive” each time. For the same compound, the Potency result in [11], in assay [12], in assay [13], in [14], in assay [15] and in assay [18] was “inactive” in each case. Also, in assay [2], the Potency was 33.5 µM (active). For the same compound, the outcome in assay [9] and in assay [17] was inactive.
Take `CCCCC(CC)CN=C(N)NC(N)=NCCCCCCN=C(N)NC(N)=NCC(CC)CCCC` (configuration not stated): the Potency was 26.6 µM (active) in assay [2], 26.6 µM (active) in assay [3], 21.1 µM (active) in assay [16] and 17.6 µM (active) in assay [4]. The Potency entry in assay [5], in [6], in [7], in assay [8], in [10] and in assay [11] was “inactive” in each case. The Potency entry in [12], in assay [13], in assay [14] and in assay [15] was “inactive” in each case. Further, the outcome in [9] and in assay [17] was inactive.
